The source of these data is PubChem BioAssay (NCATS).

Structures are written as SMILES. Results filed as inconclusive are left out. A call without a number means that no potency is given here. Activity calls are given as the source filed them. The call rests on the fitted dose curve.
Potency means the concentration at half of the fitted maximal effect.

For this experiment, the target named is Nucleoprotein (Lymphocytic choriomeningitis virus (strain Armstrong)) (UniProt P09992). Briefly: qHTS for Inhibitors of the Functional Ribonucleoprotein Complex (vRNP) of Lymphocytic Choriomeningitis Arenaviruses (LCMV): LCMV Primary Screen - GLuc reporter signal (AID 1347086). Further: nearly all actives have a fitted effect of over 70% in size. The conditions noted are these: LCMV minigenome vRNP cell assay, Gaussia luciferase reporter; series mostly up to 57.5 µM.
Chain of Nucleoprotein (Lymphocytic choriomeningitis virus (strain Armstrong)) (P09992 whole entry, looked up): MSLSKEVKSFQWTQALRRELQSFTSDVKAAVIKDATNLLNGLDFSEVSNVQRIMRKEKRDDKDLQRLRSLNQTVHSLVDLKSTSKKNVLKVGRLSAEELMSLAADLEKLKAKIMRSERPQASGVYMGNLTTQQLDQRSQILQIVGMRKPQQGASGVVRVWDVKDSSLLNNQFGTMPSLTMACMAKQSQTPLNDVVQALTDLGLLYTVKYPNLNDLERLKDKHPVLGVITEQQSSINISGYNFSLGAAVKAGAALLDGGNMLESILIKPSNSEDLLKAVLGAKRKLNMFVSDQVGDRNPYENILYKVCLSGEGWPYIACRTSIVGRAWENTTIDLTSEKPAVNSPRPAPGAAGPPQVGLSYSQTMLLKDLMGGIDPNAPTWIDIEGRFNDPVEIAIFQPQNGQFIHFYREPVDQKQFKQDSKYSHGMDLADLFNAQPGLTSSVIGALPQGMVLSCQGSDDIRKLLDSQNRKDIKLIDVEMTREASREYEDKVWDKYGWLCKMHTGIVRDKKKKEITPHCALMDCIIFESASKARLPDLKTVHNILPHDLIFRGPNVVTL
On to `NS(=O)(=O)c1cc2c(cc1Cl)NC(CC1CCCC1)NS2(=O)=O` (centres undefined), for which the Potency result was “inactive”. As for `COc1ccc(S(=O)(=O)Nc2nnc(CC(C)C)s2)cc1`, the Potency entry is “inactive”.

With `CCOc1nc2cccc(C(=O)O)c2n1Cc1ccc(-c2ccccc2-c2nn[nH]n2)cc1`, the Potency result is “inactive”. As for `COc1cc(NS(=O)(=O)c2ccc(N)cc2)nc(C)n1`, the Potency result was “inactive”. In the case of `Cc1cc(C)nc(NS(=O)(=O)c2ccc(N)cc2)n1`, the Potency result is “inactive”. In the case of `Nc1ccn([C@@H]2CS[C@H](CO)O2)c(=O)n1`, the Potency result is “inactive”.

Consider `NS(=O)(=O)c1cc2c(cc1Cl)NC(C(Cl)Cl)NS2(=O)=O` (centres undefined), for which the Potency entry is “inactive”. On to `NCC[C@H](O)C(=O)N[C@@H]1C[C@H](N)[C@@H](O[C@H]2O[C@H](CN)[C@@H](O)[C@H](O)[C@@H]2O)[C@H](O)[C@@H]1O[C@H]1O[C@H](CO)[C@@H](O)[C@H](N)[C@@H]1O`, for which the activity change, negative = inhibition was 19.2% [at 0.757 µM] (inactive). As to `CCCCCCNC(=O)n1cc(F)c(=O)[nH]c1=O`, the Potency result was “inactive”. With `OC[C@H]1O[C@@H](Oc2ccc(O)cc2)[C@H](O)[C@@H](O)[C@@H]1O`, the Potency result was “inactive”. Still for that read-out and setting: with `COc1ccc(C(=O)CC(=O)c2ccc(C(C)(C)C)cc2)cc1` the entry was “inactive”; with `COCC(=O)Nc1c(I)c(C(=O)NCC(O)CO)c(I)c(C(=O)N(C)CC(O)CO)c1I` (centres undefined), “inactive”.

For `O=C(CCCl)NCc1ccccc1`, the Potency entry was “inactive”. The same measure, in the same setting: with `CO[C@@]1(NC(=O)Cc2cccs2)C(=O)N2C(C(=O)O)=C(COC(N)=O)CS[C@@H]21` the entry was “inactive”; with `O=C(O)CN(CCN(CC(=O)O)CC(=O)O)CCN(CC(=O)O)CC(=O)O`, “inactive”; with `O=P(O)(O)OCC(O)CO` (centres undefined), “inactive”. Same read-out and setting: with `COc1cc(/C=C/C(N)=O)cc(OC)c1OC` the entry was “inactive”; with `Cc1ncc(CO)c(C=O)c1O`, “inactive”.

As for `CC(C)[C@H](N)C(=O)OCCOCn1cnc2c(=O)[nH]c(N)nc21`, the Potency result is “inactive”. As to `C[C@@H]1O[C@@H](O[C@H]2CC[C@@]3(C)[C@H](CC[C@@H]4[C@H]3C[C@@H](O)[C@]3(C)[C@@H](C5=CC(=O)OC5)CC[C@]43O)C2)C[C@H](O)[C@@H]1O[C@H]1C[C@H](O)[C@H](O[C@H]2C[C@H](O)[C@@H](O)[C@@H](C)O2)[C@H](C)O1` (stereo in doubt), the Potency is 0.444 µM (active). In the case of `CC1(C)Oc2ccc(C#N)cc2[C@@H](N2CCCC2=O)[C@@H]1O`, the Potency entry is “inactive”. Turning to `Cc1cnc(NS(=O)(=O)c2ccc(N)cc2)nc1`, the Potency entry is “inactive”. For the compound `CN1Cc2cc(C(=O)N3CCC(C4CCNCC4)CC3)ccc2NC(CC(=O)O)C1=O` (centres undefined), the Potency entry is “inactive”. Consider `CCN1CCN(C(=O)N[C@@H](C(=O)N[C@@H]2C(=O)N3[C@@H]2SC(C)(C)[C@H]3C(=O)O)c2ccccc2)C(=O)C1=O`, for which the Potency result was “inactive”. For the compound `CC(=O)[C@@]1(O)CC[C@H]2[C@@H]3C[C@H](C)C4=CC(=O)C=C[C@]4(C)[C@@]3(F)[C@@H](O)C[C@@]21C`, the Potency entry is “inactive”.

On to `CCCCCCCC/C=C\CCCCCCCC(=O)NCc1ccc(O)c(OC)c1`, for which the Potency entry was “inactive”. Regarding `CCN1CCCC1CN` (centres undefined), the Potency result was “inactive”. As to `COc1cc(NS(C)(=O)=O)ccc1Nc1c2ccccc2nc2ccccc12`, the Potency is 5.62 µM (active).

Regarding `O=C1CC(c2ccc(Cl)cc2)CC(=O)N1`, the Potency entry is “inactive”. On the same count and under the same terms, with `C[C@H](NC(CCc1ccccc1)C(=O)O)C(=O)N1CCC[C@H]1C(=O)O` (some centres undefined) the entry was “inactive”; with `O=C(O)CCCCCCCC(=O)O`, “inactive”.

`O=C(O)c1ccccc1C(=O)Nc1ccc(S(=O)(=O)Nc2nccs2)cc1`: the Potency result is “inactive”. Consider `O=C(O)CSCC(=O)NC1CCSC1=O` (centres undefined), for which the Potency entry was “inactive”. With `Cn1c([N+](=O)[O-])cnc1COC(N)=O`, the Potency entry was “inactive”.

For `CCN(CC)CCNC(=O)c1ccc(N)cc1`, the Potency result is “inactive”.

`CC(=O)OCC[N+](C)(C)C`: the Potency entry was “inactive”.

`CN1CCN2c3ncccc3Cc3ccccc3C2C1` (centres undefined): the Potency entry was “inactive”. As to `NC(=O)COCCN1CCN(C(c2ccccc2)c2ccc(Cl)cc2)CC1` (centres undefined), the Potency result was “inactive”. Still for that read-out and setting: in the case of `CC(C)C(=O)Nc1cccc(C(F)(F)F)c1` it was “inactive”.
